High-throughput results from PubChem BioAssay.
TGFb inhibitor – qHTS for Inhibitors of TGF-b; HepG2 CAGA-GFP TGF-b/SMAD3 reporter, GFP fluorescence, 18 h; TGF-beta stimulated, 500 pg/mL final; Potency, µM (highest dose often 46.1 µM), inactives show at the top dose activity, negative = inhibition, hits mostly inhibitors; 1.2% of 410,000 active; also: potency is read from the fitted curve at half-maximal effect; % is scaled to controls: 0 for no effect and ±100 for the full control effect; nearly all actives have a fitted effect of over 65% in size
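Per well, imaged GFP fluorescence of HEPG2 CAGA-GFP cells gives the signal; cells get compound, then TGF-beta (500 pg/mL final), 18 h at 37 degrees C; %Activity versus -TGF-beta and +DMSO controls.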
Giardia killer – Small Molecules that selectively kill Giardia lamblia: qHTS | Giardia lamblia trophozoite viability | activity change, % at 7.66 µM, hits read low | 0.15% of 340,000 active | AID 540267, 2011; in the data active = activity change below about -80%; inconclusive = between about -30% and that limit;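 also: parasites exposed to compound for two days anaerobically before the ATP read; % is scaled to controls: 0 for no effect and ±100 for the full control effect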
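Each well holds 100 Giardia trophozoites and compound. After two days (48 hrs) at 37 deg C in anaerobic conditions, ATP is quantified by luminescence.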
HT1080NT lethal – qHTS for induction of synthetic lethality in tumor cells producing 2HG: qHTS for the HT-1080-NT fibrosarcoma cell line; Potency, µM (highest dose often 46.1 µM), without a hit: at the highest dose activity, negative = less viability, most hits filed as cytotoxic; AID 686970, 2013; 1.6% of 360,000 active; HT-1080-NT fibrosarcoma viability, CellTiter-Glo ATP luminescence, 48 h;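 also: NT is the 2HG producing partner of a matched IDH1 knockdown line; potency is read from the fitted curve at half-maximal effect; 0% = DMSO-treated cells and -100% = media-only wells without cells; nearly all actives have a fitted effect of over 55% in size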
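Luminescent CellTiter-Glo readout after 48 hours of compound exposure at 37 degrees C defined viability of HT-1080-NT cells. Activity was normalized to DMSO wells and cell-free media wells; concentration-response curves were fitted and assigned curve classes.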
IL1B secr inh – qHTS for Inhibitors of Inflammasome Signaling: IL-1-beta AlphaLISA Primary Screen; THP-1 LPS/ATP IL-1B secretion, AlphaLISA, 16 h; stronger effect = lower value; activity change, % at 57.5 µM; 4.7% of 360,000 active; AID 743279, 2014; in the data active = activity change below about -50%; inconclusive = mostly about -30% to -49%; also: % is scaled to controls: 0 for no effect and ±100 for the full control effect
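THP-1 cells pretreated 1 hr with compounds (up to 57.5 uM final), then stimulated with LPS (250 ng/mL final) plus ATP (1.25 mM final); secreted IL-1B measured by AlphaLISA after 16 hr, decreased signal indicating inhibition.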
HepG2 tox – qHTS for Inhibitors of TGF-b: Cytotox Counterscreen; AID 588856, 2011; HepG2 CAGA-GFP viability, ATP luminescence, 18 h; 0.76% of 410,000 active; Potency, µM (top dose mostly 46.1 µM), without a hit: at the top dose activity change, negative = cytotoxicity, hits mostly cytotoxic; also: potency is read from the fitted curve at half-maximal effect
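CellTiter-Glo luminescence gave cytotoxicity after 18 hours at 37 degrees C. The cells were HepG2 CAGA-GFP in 1% FBS DMEM, stimulated with 500 pg/mL TGF-beta after compound addition. %Activity was normalised to no-cell wells (complete cell-killing) and DMSO (no toxicity), and curves were fitted and classified.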
HT1080 IDH1KD tx – qHTS for induction of synthetic lethality in tumor cells producing 2HG: qHTS for the HT-1080-IDH1KD cell line | HT-1080 IDH1 knockdown viability, ATP luminescence, 48 h | Potency, µM (highest dose often 46.1 µM), for inactives: at the top dose activity, negative = toxicity, hits mostly cytotoxic | 2% of 360,000 active | AID 686971, 2013;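 also: potency is read from the fitted curve at half-maximal effect; 0% = DMSO wells and -100% = cell-free medium wells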
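Knockdown cells (IDH1KD HT-1080) received compounds 2 h after plating at 750 cells/well and were kept 48 h at 37 °C in 5% FBS RPMI. A CellTiter-Glo luminescence read gave % activity for curve fitting.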
An asterisk follows results filed as active; ? = inconclusive; . = no result given; ! = not active in a repeat; [ ] = another dose, or the depositor's remark. Hits are enriched below; roughly 6.5% of the tested compounds scored in any of these assays. Unless noted, calls follow the shape of the dose curve; as a rule, active = well fitted curve in the direction sought with a large enough effect; inconclusive = small, poorly fitted or top-dose-only effect, or another doubt; inactive = no such curve, though single readings can be large; an effect the other way counts as inactive or inconclusive.

SMILES | TGFb inhibitor | Giardia killer | HT1080NT lethal | IL1B secr inh | HepG2 tox | HT1080 IDH1KD tx
CC1CCCCN1S(=O)(=O)c1ccc(N(C(=O)c2cnccn2)C(C(=O)NC2CCCCC2)c2cccs2)cc1 (configuration not stated) | ? | -15 | -19% | -63* | -29% | -16%
O=C(CN1C(=O)S/C(=C\C=C\c2ccccc2)C1=O)Nc1ccc(O)cc1 | 6% | 3 | 9% | -54* | -1% | 3%
O=C(/C=C/c1ccccc1)OCCCCN=C1NS(=O)(=O)c2ccccc21 | 1% | 6 | -7% | 91 | 0% | -8%
COc1cccc(N(C(=O)CCl)C(C(=O)NCCc2ccccc2)c2cccs2)c1 (configuration not stated) | 13µM* | -5 | 1.6µM* | ? | -106% | 1.3µM*
CCCn1c(SCc2nc3ccccc3s2)n[nH]c1=O | 19% | -8 | -4% | 102 | -28% | 3%
O=c1[nH]c2ccccc2[n+]([O-])c1-c1ccccc1 | -16% | -3 | 12% | 10 | -15% | 17%
Cc1cc(C)cc(OCC(=O)Nc2cccc(-c3nc4ccccc4[nH]3)c2)c1 | ? | . | . | . | -62% | .
CCCCN(CCCC)S(=O)(=O)c1ccc(C(=O)Nc2nnc(COC)o2)cc1 | ? | -11 | ? | 30 | -17% | 12µM*
O=C(Cc1cccs1)Nc1cccc(C(=O)Nc2ccco2)c1 | -9% | -14 | ? | -20 | 2% | 11µM*
COc1ccc(C)cc1S(=O)(=O)N1CCN(C(=O)c2ncoc2-c2ccc(F)cc2)CC1 | -1% | -19 | 1% | 21 | -16% | -5%
CCC(C(=O)NC1CCCC1)N(C(=O)Cn1nnc(-c2ccc(C)cc2)n1)C1CCCC1 (configuration not stated) | 4% | 0 | 9% | -54* | 6% | 17%
O=C(C=Cc1ccccc1)c1cc(Br)ccc1O | -5% | -2 | -1% | -22 | -3% | 0%
CC(C)=CCCC(C)CN1CCC(N2CCC(C(=O)NC(C)C)CC2)CC1 (configuration not stated) | -18% | -3 | -3% | -25 | -24% | -8%
Cc1cccc(C)c1NC(=O)Cn1nc(-c2ccc(Cl)s2)ccc1=O | 0% | -4 | -6% | 42 | -13% | 4%
O=C1[C@H](Oc2ccccc2)[C@@H](c2ccccc2)N1c1ccncc1 | ? | 10 | -20% | -104* | -50% | ?
Cc1ccc(N=C2C(=O)Nc3ccc(Br)cc32)cc1 | 0% | -3 | ? | 65 | -17% | ?
CCN1CCCC1CN(Cc1cc2ccc(C)cc2[nH]c1=O)C(=S)Nc1ccc(OC)cc1OC (configuration not stated) | 3% | 11 | ? | -52* | -12% | ?
Cc1ccc(N(Cc2ccccc2)C(=O)c2ccc(S(=O)(=O)N3CCOCC3)cc2)cc1 | -25% | 10 | 3% | -60* | 12% | 2%
N#CCCn1c(C(C#N)(CCC#N)CCC#N)nc2ccccc21 | -10% | 0 | 8% | 22 | -2% | -1%[9.24 µM]
Cc1ccc(NC(=O)COc2ccccc2CNC(C)(C)CC(C)(C)C)cc1 | ? | -18 | ? | -105* | 11µM* | ?
CCN(CC)Cc1cc2[nH]c3c4ccc(Cl)cc4ncc3c2cc1OC | -21% | -19 | 22µM*! | -11 | -43% | ?
CCCC(C)NC(=O)c1cccc(Oc2ccccc2)c1 (configuration not stated) | 1% | 7 | -14% | 0 | -9% | 1%
FC(F)(F)c1cccc(Cn2c3[n+](c4ccc(C(F)(F)F)cc42)CCCCC3)c1 | -3% | 16 | -22% | -77* | 8% | -21%
CCCCN(C(=O)CN1C(=O)C2CCCCC2C1=O)c1c(N)n(Cc2ccccc2)c(=O)[nH]c1=O (configuration not stated) | -3% | -12 | -11% | -3 | -3% | 6%
CC(C)C(C(=O)Nc1nccs1)c1ccc(Cl)cc1 (configuration not stated) | ? | 7 | ? | 0 | -12% | 10µM*
COC(=O)C1=C(C)n2nnnc2NC1c1ccc(Cl)cc1 (configuration not stated) | 24% | -14 | 2% | -6 | -1% | -1%
